Results as given in PubChem BioAssay.
Records with an inconclusive call do not appear. Calls of active or inactive are those of the source.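 Rule for the calls, unless noted: active = normalized viability below 100% at a tested concentration; inactive = the rest.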

Legend:
[1] = growth inhibition of DIPG glioma cells, dose response, cell-based, SU-DIPG-XIII, MIPE4.0, CellTiter-Glo, qHTS (AID 1347061; cut-off not given, nearly all actives have AC50 up to about 37 µM;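 note: cells exposed to compound for 48 hours before readout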); conditions: SU-DIPG-XIII viability, CellTiter-Glo ATP luminescence
[2] = growth inhibition of DIPG glioma cells, dose response, cell-based, JHH-DIPG-1, MIPE4.0, CellTiter-Glo, qHTS (AID 1347062; cut-off not given, nearly all actives have AC50 up to about 27 µM;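 note: cells exposed to compound for two days before readout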); conditions: JHH-DIPG-1 viability, CellTiter-Glo ATP luminescence
[3] = SU-DIPG-VI glioma cell viability, MIPE4.0 library, CellTiter-Glo luminescence, qHTS (AID 1347066; cut-off not given, nearly all actives have AC50 up to about 30 µM;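 note: cells exposed to compound for 48 hours before readout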); conditions: CellTiter-Glo ATP luminescence
[4] = sensitizers of A549 cells to miR-34 induction, primary screen, imaging, A549 dox-inducible miR-34, nuclei and caspase counts (AID 1347080;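 active = compounds whose cell count with miR-34 switched on is under 0.7 times the count with it off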); conditions: A549 miR-34 inducible, Hoechst nuclei count, 48 h
[5] = modifiers of HSF1 nuclear foci, imaging, Selleck Cancer Library (AID 1347162; in the data active = plate-normalised HSF1 focus index below about 0.46); conditions: human cells, at 10 µM; SSMD: measured here: HSF1 foci SSMD mean; cell count: measured here: cell number; plate-normalised HSF1 focus index: stronger effect = lower value
[6] = ovarian cancer cell viability with rucaparib, profiling panel, oncology-focused library, rucaparib conditional (AID 1508598); conditions: patient-derived ovarian cancer cells, CellTiter-Glo viability, 144 h, stronger effect = lower value
[7] = growth inhibition of DIPG glioma cells, dose response, cell-based, SU-DIPG-IV, MIPE4.0, CellTiter-Glo, qHTS (AID 1347063; cut-off not given, nearly all actives have AC50 up to about 30 µM;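 note: compound exposure lasted 48 hours before the viability readout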); conditions: SU-DIPG-IV viability, CellTiter-Glo ATP luminescence
[8] = viability loss in pontine glioma line – cell-based, SU-DIPG-XXV, MIPE5.0, CellTiter-Glo, qHTS, dose response (AID 1347065; cut-off not given, nearly all actives have AC50 up to about 26 µM;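 note: cells exposed to compound for 48 hours before ATP readout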); conditions: CellTiter-Glo ATP luminescence
[9] = SU-DIPG-XXV glioma cell viability, MIPE5.0 library, qHTS (AID 1347068; cut-off not given, nearly all actives have IC50 up to about 30 µM;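 for IC50: cells exposed to compound for 48 hours before viability readout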)
[10] = survival rescue of mitochondrial mutant cells in low glucose, primary screen, MELAS cybrids, Rieske KO mouse fibroblasts, CellTiter-Glo (AID 1508586;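 active = mean z-score across replicates of 1.96 or higher in either the MELAS or the Rieske mutant cell line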;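 note: z relative to plate mean and SD of compound and empty wells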)
[11] = stronger effect = lower value, cell number ratio, induced over uninduced
[12] = measured here: relative caspase fold change +Dox/-Dox
[13] = measured here: total cells with miR-34 induction, stronger effect = lower value
[14] = measured here: total cells without miR-34 induction
[15] = at 0.000305 µM, OCI-C5x cells, with rucaparib 10 µM, 100% = cells with rucaparib alone
[16] = at 0.000305 µM, OCI-C5x cells, without rucaparib
[17] = at 0.000305 µM, OCI-P5x cells, with rucaparib 20 µM, 100% = cells with rucaparib alone
[18] = at 0.000305 µM, OCI-P5x cells, without rucaparib
[19] = at 0.00122 µM, OCI-C5x cells, with rucaparib 10 µM, 100% = cells with rucaparib alone
[20] = at 0.00122 µM, OCI-C5x cells, without rucaparib
[21] = at 0.00122 µM, OCI-P5x cells, with rucaparib 20 µM, 100% = cells with rucaparib alone
[22] = at 0.00122 µM, OCI-P5x cells, without rucaparib
[23] = at 0.00488 µM, OCI-C5x cells, with rucaparib 10 µM, 100% = cells with rucaparib alone
[24] = at 0.00488 µM, OCI-C5x cells, without rucaparib
[25] = at 0.00488 µM, OCI-P5x cells, with rucaparib 20 µM, 100% = cells with rucaparib alone
[26] = at 0.00488 µM, OCI-P5x cells, without rucaparib
[27] = at 0.0195 µM, OCI-C5x cells, with rucaparib 10 µM, 100% = cells with rucaparib alone
[28] = at 0.0195 µM, OCI-C5x cells, without rucaparib
[29] = at 0.0195 µM, OCI-P5x cells, with rucaparib 20 µM, 100% = cells with rucaparib alone
[30] = at 0.0195 µM, OCI-P5x cells, without rucaparib
[31] = at 0.0781 µM, OCI-C5x cells, with rucaparib 10 µM, 100% = cells with rucaparib alone
[32] = at 0.0781 µM, OCI-C5x cells, without rucaparib
[33] = at 0.0781 µM, OCI-P5x cells, with rucaparib 20 µM, 100% = cells with rucaparib alone
[34] = at 0.0781 µM, OCI-P5x cells, without rucaparib
[35] = at 0.313 µM, OCI-C5x cells, with rucaparib 10 µM, 100% = cells with rucaparib alone
[36] = at 0.313 µM, OCI-C5x cells, without rucaparib
[37] = at 0.313 µM, OCI-P5x cells, with rucaparib 20 µM, 100% = cells with rucaparib alone
[38] = at 0.313 µM, OCI-P5x cells, without rucaparib
[39] = at 1.25 µM, OCI-C5x cells, with rucaparib 10 µM, 100% = cells with rucaparib alone
[40] = at 1.25 µM, OCI-C5x cells, without rucaparib
[41] = at 1.25 µM, OCI-P5x cells, with rucaparib 20 µM, 100% = cells with rucaparib alone
[42] = at 1.25 µM, OCI-P5x cells, without rucaparib
[43] = at 5 µM, OCI-C5x cells, with rucaparib 10 µM, 100% = cells with rucaparib alone
[44] = at 5 µM, OCI-C5x cells, without rucaparib
[45] = at 5 µM, OCI-P5x cells, with rucaparib 20 µM, 100% = cells with rucaparib alone
[46] = at 5 µM, OCI-P5x cells, without rucaparib
[47] = MELAS cybrid survival, CellTiter-Glo 48 h, stronger effect = higher value
[48] = Rieske KO mouse fibroblast survival, CellTiter-Glo 72 h

O=C(NOC[C@H](O)CO)c1ccc(F)c(F)c1Nc1ccc(I)cc1F
3.29: SSMD [5]
2470: cell count [4, 14]
2.04: fold change [4, 12]
active: AC50 [1] 1050 nM | AC50 [2] 2350 nM | viability [6, 17] 79.9% | viability [6, 18] 86.4% | viability [6, 21] 73.1% | viability [6, 22] 80% | viability [6, 25] 60% | viability [6, 26] 73.8% | viability [6, 28] 96.8% | viability [6, 29] 51.1% | viability [6, 30] 67.5% | viability [6, 32] 94.3% | viability [6, 33] 46.8% | viability [6, 34] 62.3% | viability [6, 35] 98.2% | viability [6, 36] 86.8% | viability [6, 37] 41% | viability [6, 38] 50.2% | viability [6, 39] 66.9% | viability [6, 40] 68.4% | viability [6, 41] 40.4% | viability [6, 42] 44.1% | viability [6, 43] 34.4% | viability [6, 44] 37.4% | viability [6, 45] 30.5% | viability [6, 46] 38.4%
2530: cell count [4, 13]
inactive: outcome [3] | fold change [4, 11] 1.03 | plate-normalised HSF1 focus index [5] 1.21 | viability [6, 15] 115% | viability [6, 16] 103% | viability [6, 19] 110% | viability [6, 20] 103% | viability [6, 23] 111% | viability [6, 24] 101% | viability [6, 27] 111% | viability [6, 31] 120%
7460: cell count [5]

CCCCOc1c(C(=O)c2c(F)cc(C)cc2F)cnc2n[nH]cc12
inactive: outcome [1] | fold change [4, 11] 1.03 | z-score [10, 47] 0.523
-1.74: z-score [10, 48]
active: AC50 [7] 4180 nM | AC50 [8] 1660 nM | IC50 [9] 3720 nM
1900: cell count [4, 14]
1950: cell count [4, 13]
0.597: fold change [4, 12]

CN(C[C@@H]1COCCO1)S(=O)(=O)Nc1ccc2ccc3ncc(-c4cnn(C)c4)cc3c(=O)c2c1
active: AC50 [1] 2640 nM | AC50 [8] 2090 nM | IC50 [9] 3320 nM
inactive: outcome [3]

COc1ccc(COc2cc3oc(=O)c4cc(C(C)O)ccc4c3cc2OC)cc1 (stereo not given)
1.45: fold change [4, 12]
7360: cell count [4, 13]
7240: cell count [5]
0.921: z-score [10, 48]
inactive: outcome [1] | outcome [8] | outcome [9] | fold change [4, 11] 0.923 | plate-normalised HSF1 focus index [5] 0.961 | z-score [10, 47] -0.463 | viability [6, 15] 108% | viability [6, 16] 122% | viability [6, 17] 103% | viability [6, 19] 119% | viability [6, 20] 114% | viability [6, 21] 108% | viability [6, 23] 121% | viability [6, 24] 104% | viability [6, 26] 101% | viability [6, 27] 118% | viability [6, 28] 118% | viability [6, 31] 122% | viability [6, 32] 114% | viability [6, 33] 103% | viability [6, 35] 113% | viability [6, 36] 100% | viability [6, 37] 102% | viability [6, 39] 126% | viability [6, 40] 107% | viability [6, 41] 103% | viability [6, 43] 132% | viability [6, 44] 130%
active: viability [6, 18] 97.5% | viability [6, 22] 98% | viability [6, 25] 98.6% | viability [6, 29] 99.9% | viability [6, 30] 98.3% | viability [6, 34] 96% | viability [6, 38] 92.5% | viability [6, 42] 94.4% | viability [6, 45] 92.1% | viability [6, 46] 90.6%
-0.619: SSMD [5]
7980: cell count [4, 14]
